According to ChEMBL document CHEMBL3988442, “University of Dundee, Small-Polar-MMV Screening Library” (2021):
Hit rate of the full screen: of about 48,000 compounds, about 13,000 (27%) showed an effect of 50% or more. This is one part of the list.

Each compound was assayed on Wolbachia pipientis (assay: Anti-Wolbachia Cell-Based Screen). Conditions: 5 µM.
Type: functional
Set-up: scale not given: in the data most compounds retested in dose-response had high values

Row | SMILES | Percent Effect
1 | OCCCN1CCCC1c1ccc(Br)cc1 (stereo not given) | -3.155%
2 | COC(=O)c1cccc2nc([C@H]3CCN(CC(C)C)C3)oc12 | -3.142%
3 | CCCn1nc2c(cc1=O)CN(Cc1nc(-c3ccoc3)no1)CC2 | 8.04%
4 | COC(=O)C(CNC(=O)Nc1nncs1)Cc1ccc(F)cc1 (stereo not given) | 5.054%
5 | CCCS(=O)(=O)N1CCN(Cc2ccco2)CC1.O=C(O)C(=O)O | 120.3%
6 | CC(C)c1ncc2c(n1)CN(Cc1nc(Cc3ccccc3)no1)CC2 | -0.3417%
7 | CCCN1CCN(C(=O)C(C)n2cc(Br)cn2)CC1 (stereo not given) | 6.17%
8 | CSCCC(NC(N)=O)C(=O)NCc1cnn(-c2ccccc2)c1 (stereo not given) | -24.8%
9 | COCCOc1ccc(NC(=O)N(C)Cc2ccsc2)cn1 | -6.376%
10 | CC(Cc1cn(CCc2n[nH]c(=O)[nH]2)nn1)c1ccccc1 (stereo not given) | 124.9%
11 | CC(C)c1noc(CN2CCN(C(=O)c3ccncc3F)CC2)n1 | 113.2%
12 | NC(=O)C1CN(C(=O)NCC2(c3ccc(F)cc3)CCC2)CCO1 (stereo not given) | 2.915%
13 | Cc1ccc(CS(=O)(=O)Cc2nc(N)nc(N(C)C)n2)cc1 | 10.59%
14 | CCN(CCS(=O)(=O)CC)CC1CCCO1 (stereo not given) | 2.463%
15 | CN(CCCO)Cc1cc(Cl)ccc1OCC(O)CN1CCCCCC1 (stereo not given) | 86.94%
16 | Cc1ncnc2c1CCN(C(=O)Cc1cccc(F)c1)CC2 | 0.1924%
17 | CO[C@H]1COCCN(C(=O)c2ccno2)C1 | -14.2%
18 | Cc1cc(C)n(CC2(CNC(=O)C(c3ccc(F)cc3)N(C)C)CC2)n1 (stereo not given) | 1.569%
19 | CCn1c(C)cc(-c2csc(Cn3ccc(=O)[nH]c3=O)n2)c1C | -14.65%
20 | COc1ccc2c(ccn2CC(=O)N2CCCC2c2cnn(C)c2)c1 (stereo not given) | 0.9225%
21 | CN(Cc1nccn1C)C(=O)c1cccc(CCC(C)(C)O)c1 | -1.939%
22 | COc1cccc(CNC(=O)C(C)n2ccnc2C(C)C)c1OC (stereo not given) | -21%
23 | Cc1nn(-c2ccccc2Cl)c(C)c1CCC(=O)O | 123.4%
24 | CC(C)CCn1cc(C(C(=O)O)N2CCC(N3CCSCC3)CC2)cn1 (stereo not given) | 123.7%
25 | CC(C)CN1C(=O)CO[C@@H]2CN(C(=O)N(C)C)C[C@H]21 | 9.504%

Row | SMILES | Percent Effect
26 | Cc1cc(C)n(CC2CCCN2C(=O)c2c[nH]c(=O)c(Cl)c2)n1 (stereo not given) | 130%
27 | CCCN(CCOC)C(=O)c1cc(Cn2c(C)nc3ccccc32)[nH]n1 | 142.8%
28 | CC(C)N(C)S(=O)(=O)N(C)Cc1cnn(Cc2ccccc2)c1 | -14.36%
29 | COc1ccccc1CN1CC[C@H](c2nnc(-c3cncn3C)o2)C1 | -5.308%
30 | N#Cc1cccc(S(=O)(=O)CCN2CCOC2=O)c1 | -9.929%
31 | CC(NC(N)=O)C(=O)NCc1ccnc(Oc2ccc(F)cc2)c1 (stereo not given) | -14.04%
32 | CCN(CC)S(=O)(=O)NCCc1cc(C)ccc1OC | 2.679%
33 | COCCN1C[C@@H]2CN(C(=O)CC3CC3)C[C@@H]2C1=O | 3.353%
34 | COc1ccc(C(=O)N2C[C@H]3CC[C@@H]2CN(C)C3)cc1Cl | -11.94%
35 | CC(=O)N1CCC(Cc2cccc(-c3c(C)noc3C)n2)C1 (stereo not given) | 135.5%
36 | CCn1cc(S(=O)(=O)NC(CO)Cc2ccccc2)cn1 (stereo not given) | -18.17%
37 | CCn1ccnc1CN(C)c1cc(OC)ncn1 | 2.5%
38 | Cc1cccc(N2CCc3ncnc(C4CC4)c3CC2)n1.O=C(O)C(F)(F)F | -0.7923%
39 | CCC(=O)Nc1ccc2c(c1)CN(C(=O)c1ccco1)CC2 | 20.51%
40 | CCc1nc(C2CCCN2Cc2nnc(CC)o2)no1 (stereo not given) | -8.839%
41 | CNS(=O)(=O)c1cccc(C(C)NCc2ccccc2OC)c1 (stereo not given) | -4.064%
42 | CC(C)c1nccn1-c1cncc(C2CCCN(C3CCCC3)C2)n1 (stereo not given) | 108%
43 | CN1Cc2cc(F)ccc2N(CC(C)(C)O)CCC1=O | 116.8%
44 | Cc1cnn(CCNC(C)c2nnc(-c3cccc(Cl)c3)o2)c1 (stereo not given) | -21.78%
45 | CCNS(=O)(=O)c1ccc(C)c(C(=O)N(C)Cc2ccccc2C)c1 | -10.61%
46 | Cn1c(Cn2cccn2)nnc1C1CCCN(c2ccncc2F)C1 (stereo not given) | 5.271%
47 | O=C(CC1CC1)N1C[C@H]2CN(CC3CC3)C(=O)[C@H]2C1 | -33.8%
48 | COCCOc1ccc(NC(=O)N(CCCO)CC(C)(C)C)cn1 | 7.116%
49 | COc1ccc2c(c1)CC(C(=O)N(C)Cc1noc3c1CCCC3)CO2 (stereo not given) | -16.58%
50 | CCn1cc(NC(=O)C2CCN(Cc3ccccc3C#N)CC2)cn1 | 4.672%

Row | SMILES | Percent Effect
51 | CC(NC(=O)OC(C)(C)C)c1nnc(S(=O)(=O)Cc2ccccc2Cl)o1 (stereo not given) | 135.1%
52 | CN1CCc2ccc(NCc3cscn3)cc2C1=O | 26.59%
53 | CCOC1CC2(CCN(Cc3cnn(C)c3)CC2)c2ccc(C)cc21 (stereo not given) | -1.962%
54 | Cc1c[nH]c(C2CCCN(Cc3cccc(C(=O)O)c3)C2)n1 (stereo not given) | 79.24%
55 | Cc1sc2ncnc(N3CCCC3Cn3cccn3)c2c1C (stereo not given) | 126.3%
56 | O=C(O)C(F)(F)F.O=C(O)C(F)(F)F.O=C1N(Cc2cccnc2)CCC12CCCN(c1ncccn1)C2 (stereo not given) | 94.5%
57 | Cc1ccc(CN2CCCC23Cc2ccccc2CNC3=O)cc1 (stereo not given) | 128.7%
58 | CC(C)NC(=O)NC[C@H]1OC[C@@H](NCc2ccccc2O)[C@@H]1O | 1.072%
59 | CN(C)C(=O)N1C[C@@H]2CC[C@H](C1)N(Cc1ccc3nsnc3c1)C2 | -1.823%
60 | Cc1ccc(N2CCCC(NCC(=O)Nc3cc(C)nn3C)C2)nn1 (stereo not given) | 95.11%
61 | COc1cccc(C(=O)N2CCC3(CCC(=O)N(C(C)C)C3)CC2)c1C | -8.72%
62 | Cc1ccc(NCc2ccc(C#N)cc2)c(CN(C)C)c1 | -4.346%
63 | COc1ccc(Br)c(C(=O)NCC2CCN(S(=O)(=O)C3CC3)CC2)c1 | -4.78%
64 | O=c1cc(Cn2ccnc2)nc2n1CCCN(Cc1ccco1)C2 | 5.269%
65 | O=C(CCC(=O)c1cccs1)NC1(C(=O)NCC2CC2)CCCC1 | 1.426%
66 | O=C(O)C(F)(F)F.O=C(O)C(F)(F)F.O=C([C@H]1CN(Cc2nccs2)C[C@H]2OCC[C@@H]12)N1CCCCO1 | -13.3%
67 | Cc1cnn(CCC(=O)NC2CCc3nc(C)cn3C2)c1 (stereo not given) | 105.9%
68 | Cc1nc(C2CCCN(C(=O)c3cc(C)sc3C)C2)no1 (stereo not given) | -7.599%
69 | Cc1cc(C)nc(NC(C)Cc2cnccn2)n1 (stereo not given) | -26.5%
70 | CCn1ncc2c1C(COCC1CC1)N(Cc1cnn(C)c1)CC2.O=C(O)C(F)(F)F.O=C(O)C(F)(F)F.O=C(O)C(F)(F)F (stereo not given) | -14.36%
71 | COc1ccc(C(CNC(=O)Nc2cn[nH]c2)N2CCOCC2)cc1 (stereo not given) | -0.482%
72 | CN1CCN(C(=O)N2CCC3(CCCN(C4CCOCC4)C3=O)C2)CC1 (stereo not given) | 106.4%
73 | Cc1ccc(OC2(C(=O)O)CCN(C(=O)c3ccoc3C)CC2)cn1 | -1.307%
74 | Cc1nn(C)cc1-c1ccnc(N(C)Cc2cnn(C)c2)n1 | -26.11%
75 | Cn1nc(C2CCCN2)c2c(C(=O)NC3CC3)cc(C3CC3)nc21 (stereo not given) | 135.7%

Row | SMILES | Percent Effect
76 | Cc1ccc(-c2cc(C(=O)N3CCCC3c3cccnc3)[nH]n2)o1 (stereo not given) | -6.11%
77 | CO[C@H]1CO[C@@]2(CCCN(C(=O)N3CCCC3)C2)C1 | 89.24%
78 | CN(CC(=O)NC(Cc1ccccc1)C1CCCC1)S(C)(=O)=O (stereo not given) | 1.289%
79 | CCOc1cc(C)ccc1NS(=O)(=O)c1cc(C)c(C(=O)O)s1 | -7.525%
80 | COCCN1C(=O)CC[C@@H]2[C@@H]1CCN2S(=O)(=O)C1CC1 | 90.99%
81 | COc1ccc(C(=O)N(Cc2cnn(C)c2)C(C)C)cc1OC(F)F | 110.3%
82 | O=S(=O)(c1ccc(F)cc1)N1CCCC1c1cc[nH]n1 (stereo not given) | 93.9%
83 | COCCCNC1CCCN(c2ccc(C)nn2)C1 (stereo not given) | 22.77%
84 | Cc1ccccc1C(=O)Nc1cnn(CC(=O)NC2CCCC2)c1 | -2.578%
85 | CC(C)Sc1ccc(C(C)NC(=O)CNS(C)(=O)=O)cc1 (stereo not given) | -8.082%
86 | CNC(=O)c1cccc(CN2CCC(N(C)Cc3noc(C)n3)C2)c1 (stereo not given) | 9.379%
87 | Cc1ccccc1-c1cncc(C2CCN(C(C)C)CC2)n1 | -0.08562%
88 | CC(=O)Nc1nc(C(=O)NCCOc2ccccc2)cs1 | -21.48%
89 | Cc1ccc(F)cc1C(=O)NCc1ccc(C(=O)O)o1 | 7.122%
90 | Cc1ccccc1NC(=O)Nc1cc(N2CCCC2)ncn1 | -4.653%
91 | O=C(C1CCCS1)N1CCOc2cccc(F)c21 (stereo not given) | -0.5094%
92 | Cc1nc(C)n(CC2CCCN2CCCc2ccccc2)n1 (stereo not given) | -4.599%
93 | COc1ccccc1CNC(C)c1cnc2cc(C)nn2c1C (stereo not given) | -25.88%
94 | Cl.O=C(Nc1cccc(CNCc2csc(Br)c2)c1)C1CC1 | 8.664%
95 | CN1C(=O)CC2(CCN(S(=O)(=O)N(C)C)CC2)c2ccccc21 | -6.476%
96 | Cc1ncnc(NC(CC(C)(C)C)c2cccnc2)c1C (stereo not given) | -0.1537%
97 | O=C(NCCc1cccs1)N1CCCC1CCCO (stereo not given) | -4.53%
98 | CCN1CCN(CCNC(=O)c2sc(C)nc2C)CC1 | 76.69%
99 | CC(Cn1cc(Cl)cn1)C(=O)Nc1ccc(CN2CCCCCC2)cc1 (stereo not given) | 106.4%
100 | CC(=O)N[C@@H]1CN(Cc2ccccc2C(=O)O)C[C@H]1C(C)C | -2.27%
